Source: the supplement of paper PMC10338343
± gives the standard deviation.

The sequences below were run on MILI (PIWIL2) piRISC loaded with L1MC piRNA (26 nt) (assay: pre-steady-state target cleavage rate (min^-1); guide: L1MC piRNA 5'p-UAACUAAAUACUAUGCAAGCUGUAGG; MIWI and MILI are mouse PIWI proteins and EfPiwi is from a freshwater sponge; tags in brackets are library labels; higher = faster piRNA-guided slicing of the target). Conditions: auxiliary factor: 500 nM mouse GTSF1.
How it was run: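 In Cleave-'n-Seq, a transcribed, DNA-blocked target RNA library (0.1 nM) was combined with 1 nM active affinity-purified piRISC bearing one synthetic guide, with or without 500 nM GTSF1 partner protein. Reactions ran in HEPES–potassium acetate buffer at 33 °C for 0–8 or 0–960 min. Uncleaved targets were sequenced and normalised to depth and to weakly complementary targets, three trials were pooled, and k3 was capped at 0.0001 min^-1. The pre-steady-state cleavage rate was obtained by fitting a burst-and-steady-state model.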

Row | Sequence | pre-steady-state target cleavage rate
1 | UCCUGGAUGUGCUUGCAUACUAAUUAGUUA | 0.00944 ± 0.0038
2 | UCCUGCUACAGCUUCCAUAGUAUUUUGUUA | 0.00554 ± 0.0042
3 | UCCUGGAUGUGCUUGCAUAGUAUAUAGAUA | 0.00547 ± 0.0037
4 | UCCUGCUACAGCUUCGAUAGUAUUUAGAAA | 0.0541 ± 0.017
5 | UCCUGCUACAGCUAGCAUAGUAUUUACAAA | 0.0708 ± 0.018
6 | UCCUGGAUGUCCUUGCAUUGAAUUUAGUUA | 0.00493 ± 0.0046
7 | UCCUGGAUGUCGAAGCAUAGUAUUUAGUUC [g2:g16:cont:t1C] | 0.0284 ± 0.0076
8 | UCCUGGAUGUCGAUGCUUAGUAUUUAGUAA | 0.0164 ± 0.0045
9 | UCCUCCUACAGCUUGCAUACUAUUUAGAAA | 0.136 ± 0.043
10 | UCCUGCUACAGCUUGGUAAGUAUUUAGUAA | 0.207 ± 0.039
11 | UCCUGGUACAGCUAGCAUAGUAUUUUCAAA | 0.0662 ± 0.02
12 | UCCUGGAUGUCCUUGCAUAGUAAAAAGUUA | 0.0137 ± 0.0059
13 | UCCUGGAACAGGUUGCAUAGUAUUUACUUA | 0.0532 ± 0.012
14 | UCCUGGAACAGCUUGCAUAGUAAAAACAAA | 0.0763 ± 0.031
15 | UCCUCCUACAGCUUGCAAUGUAUUUACAAA | 0.0431 ± 0.011
16 | UCCUGGUACAGCUUGCAUAGUAUUUUCAAA | 0.109 ± 0.027
17 | UCCUGGAACAGCUUGCAUAUAUUUAGUUA | 0.0331 ± 0.0059
18 | UCCUCCUACAGCUUGCUAAGUAUUUUCAAA | 0.0625 ± 0.017
19 | UCCUGGAUGUCGAAGCAUAGUAUUUAGGUA | 0.00926 ± 0.0047
20 | UCCUGGAAGUCCUUGCAUAGUAUUUAGAAA | 0.151 ± 0.03
21 | UCCUCCUACAGCUUGCAUAGUUAAUUCAAA | 0.0506 ± 0.016
22 | UCCUGGAACAGCUUGCAUAGUAAUAAGUUA | 0.103 ± 0.018
23 | UCCUGGAACAGCUUGCAAAGUAUUUACAAA | 0.0328 ± 0.01
24 | UCCUGGAUCAGCUUGCAUAGUAAAUAGAAA | 0.0183 ± 0.0078
